# In article PMC5540273 (PLoS ONE, 2017):
# System: MET
# Conditions: concentration: 1 μM,replicates: in singlicate; n = 1
# 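Further: KINOMEscan kinase panel screen.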
row,SMILES,%Inh [%]
1,C[C@@H](Oc1cc(-n2cnc3cc(-c4ccncc4)ccc32)sc1C(N)=O)c1ccccc1Cl [GSK479719],52
2,COc1cc2c(Nc3ccc(NC(=O)c4ccccc4)cc3)ncnc2cc1OCCCN1CCOCC1 [GSK301329],50
3,Cc1cccc(-c2nc(Nc3ccncc3)c3sccc3n2)n1 [GW869641],28
4,Cl.Cl.NC[C@H](CC1CCCCC1)NC(=O)c1ccc(-c2ccnc3[nH]ccc23)s1 [GSK1581428],16
5,Cc1ccc(Nc2ccnc(Nc3ccc4c(c3)CS(=O)(=O)C4)n2)cc1O.Cl [GW579362],80
6,CCOC(=O)N1CCC(n2cnc(-c3ccc(F)cc3)c2-c2ccnc(N)n2)CC1 [SB-219952],16
7,CS(=O)(=O)c1cccc(CNc2nc(Nc3ccc4c(c3)[C@@H]3C[C@@H]4CNC3=O)ncc2C(F)(F)F)c1,93.8
8,CCN1CCN(CCCC(=O)Nc2n[nH]c3nc(-c4ccc(O)cc4)c(Br)cc23)CC1 [SB-731579],0
9,COC(=O)c1cccc(NC(=O)NC2CCN(c3ccnc(Nc4cc(OC)c(OC)c(OC)c4)n3)C2)c1 (centres unmarked) [GSK1379767],19
10,Cn1cc(-c2cccc3c(N)c(C(N)=O)nnc23)cn1,3
11,Cn1ccc2ncnc(Oc3ccc(NC(=O)Nc4cccc(C(F)(F)F)c4)c(F)c3)c21,50
12,COc1cc(Nc2nccc(N3CCC(NC(=O)c4cccc(C#N)c4)C3)n2)cc(OC)c1OC (centres unmarked) [GSK1379751],6
13,c1ccc(Oc2ccc(Nc3ccnc4ccc(-c5ccccn5)cc34)cc2)cc1 [GW407034],16
14,C[C@@H](Oc1cc(-n2cnc3cc(-c4cnn(C)c4)ccc32)sc1C(N)=O)c1ccccc1Cl [GSK580432],69
15,FC(F)(F)c1cc(Br)cc(Nc2nccc(-c3cnn4ncccc34)n2)c1 [GW810578],0
16,COc1cccc(CNC(=O)NC2CCN(c3ccnc(Nc4cc(OC)c(OC)c(OC)c4)n3)C2)c1 (centres unmarked) [GSK1379765],26
17,Cc1n[nH]c2cc(Nc3ccnc(Nc4cccc(CN5CCOCC5)c4)n3)ccc12 [GW682569],14
18,O=C(NCC1CC1)c1ccc(-c2cc(C(=O)NC3CC3)ccc2F)cc1 [GW810445],0

row,SMILES,%Inh [%]
1,Cc1nnc(-c2ccc3occ(-c4ccc(S(C)=O)cc4)c3n2)o1 (centres unmarked),0
2,COC(=O)c1cccc(NC(=O)NC2CCN(c3ccnc(NCc4ccc(F)cc4)n3)CC2)c1 [GSK1379860],0
3,Cc1cccc2c(-c3ccncc3)c(-c3ccc(F)cc3)nn12.Cl [GW461487],0
4,O=C(Nc1n[nH]c2cc(-c3ccco3)ccc12)C1CC1 [SB-737447],0
5,CN(c1ccccc1CNc1nc(Nc2ccc3c(c2)CC(=O)N3)ncc1C(F)(F)F)S(C)(=O)=O,86
6,CC(=O)Nc1nc2cnc(Nc3cc(NC(=O)c4cccc(CC(C)(C)C#N)c4)ccc3C)nc2s1,7
7,COc1ccc(Nc2nccc(N3CCC(NC(=O)c4cccc(C#N)c4)C3)n2)cc1 (centres unmarked) [GSK1379730],9
8,CS(=O)c1ccc(-c2coc3ccc(-c4n[nH]c(=O)o4)cc23)cc1 (centres unmarked),22
9,CS(=O)(=O)Nc1ccc(-c2ccnc3[nH]ccc23)cc1 [GSK993273],2
10,Cn1ccc2ncnc(Oc3ccc(NC(=O)Nc4cnn(C(C)(C)C)c4)c(Cl)c3)c21,35
11,Cl.c1ccc(Oc2ccc(Nc3ccnc4cc(-c5ccc(CN6CCNCC6)o5)ccc34)cc2)nc1 [GW567142],0
12,CSc1nccc(-c2c(-c3ccc(F)cc3)ncn2CCCN2CCOCC2)n1.Cl [SB-217146],0
13,C[C@@H](Oc1cc(-n2cnc3ccc(-c4ccncc4)cc32)sc1C(N)=O)c1ccccc1Cl [GSK483724],9
14,Nc1nccc(-c2ccc3c(N)n[nH]c3c2)n1 [GSK1034945],0
15,CC(C(=O)NC1CCN(c2ccnc(Nc3ccc(F)cc3)n2)C1)c1ccc(Cl)cc1 (centres unmarked) [GSK1379713],0
16,C[C@@H]1CCN(C(=O)N2CCCC2)C[C@@H]1N(C)c1ncnc2[nH]ccc12,0
17,NC(=O)c1ccc(-c2cc3ncnc(SCC(=O)O)c3s2)cc1,0
